Bioassay records (PubChem BioAssay)
TexasRed fluor – alters Texas Red total fluorescence, flagging assay interference; TRb/SRC2 Texas Red total fluorescence interference; Potency, µM (top dose mostly 106 µM), for inactives: at the highest dose fluorescence change, negative = quenching; 0.29% of 280,000 active; AID 1479; active = well fitted curve in either direction with a large enough effect; inconclusive = small, poorly fitted or top-dose-only effect; also: % is scaled to controls: 0 for no effect and ±100 for the full control effect
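Human TRβ ligand-binding domain (0.6 uM) and Texas Red SRC2 peptide (20 nM) in Tris buffer with 1 uM T3 and 5% DMSO were incubated with pinned compound for 5 hr at ambient temperature. Total fluorescence was computed as S + 2P (555/632 nm).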
Apoferritin bind – candidate novel general anesthetic via apoferritin binding; P02791; apoferritin/1-aminoanthracene competitive binding, fluorescence; 0.074% of 350,000 active; Potency, µM (top dose mostly 77.5 µM), inactives show at the top dose activity change, negative = displacement, usual class: inhibitors; also: % is scaled to controls: 0 for no effect and ±100 for the full control effect; nearly all actives have a fitted effect of over 20% in size
Target sequence (P02791 2-175 limits assumed): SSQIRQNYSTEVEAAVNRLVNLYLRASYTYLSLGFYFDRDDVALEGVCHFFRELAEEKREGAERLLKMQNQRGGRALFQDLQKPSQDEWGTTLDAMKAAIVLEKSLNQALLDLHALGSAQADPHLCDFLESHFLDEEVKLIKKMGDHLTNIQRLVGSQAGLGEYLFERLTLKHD
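Concentration-response curves derived by four-parameter Hill fitting of normalized fluorescence, where compounds displaced 1-AMA from 10 uM horse apoferritin following a brief 10 min room-temperature incubation; propofol titration acted as positive control.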
GoLoco inh red – inhibitors of human Gai1-RGS12 GoLoco interaction (red fluorophore). Gai1:RGS12 GoLoco peptide FP, rhodamine, 10 min. 0.44% of 230,000 active. Potency, µM (series often up to 61.6 µM), without a hit: at the top dose activity, negative = inhibition, most hits filed as inhibitors. P63096; active = well fitted inhibition curve with a large enough effect, not every such curve was filed as active; inactive = no such curve, though single readings can be large or run the other way; also: % is scaled to controls: 0 for no effect and ±100 for the full control effect; nearly all actives have a fitted effect of over 30% in size
ERG-DNA inh – blocks human ERG Ets domain binding to DNA; P11308; 0.028% of 370,000 active; Potency, µM (top dose mostly 76.9 µM), without a hit: at the top dose FP activity, negative = inhibition, usual class: inhibitors; fluorescence polarization, His-ERG Ets domain / labelled DNA; active = well fitted inhibition curve with a large enough effect in the polarisation, with a control signal flat; inconclusive = small, poorly fitted or top-dose-only effect, or effect the other way, or a change in a side signal; inactive = no such curve, though single readings can be large or run the other way; the % refers to the polarisation;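 also: polarization taken with two DNA probes labelled with fluorescein and Texas red; % of control where 0% means no effect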
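His-tagged ERG Ets domain (1 uM in the protein solution; 300mM KCl, 50mM Tris-HCl, 1mM EDTA, 1mM DTT, pH 7.5) received compound, then a probe mix of 5 nM fluorescein-DNA and 100nM Texas-615-DNA. Fluorescence polarization was read for both dyes.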
TRb-SRC2 inh – inhibitors of human thyroid hormone receptor beta-SRC2 interaction; Potency, µM (top dose mostly 106 µM), inactives show at the top dose activity change, negative = inhibition, most hits filed as inhibitors; P10828; TRbeta-SRC2 peptide binding, fluorescence polarization; receptor liganded with 1 µM T3; 0.065% of 280,000 active;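 also: plate controls were bound peptide for no effect and peptide without receptor for full effect; nearly all actives have a fitted effect of over 50% in size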
Target sequence (P10828 whole entry, looked up): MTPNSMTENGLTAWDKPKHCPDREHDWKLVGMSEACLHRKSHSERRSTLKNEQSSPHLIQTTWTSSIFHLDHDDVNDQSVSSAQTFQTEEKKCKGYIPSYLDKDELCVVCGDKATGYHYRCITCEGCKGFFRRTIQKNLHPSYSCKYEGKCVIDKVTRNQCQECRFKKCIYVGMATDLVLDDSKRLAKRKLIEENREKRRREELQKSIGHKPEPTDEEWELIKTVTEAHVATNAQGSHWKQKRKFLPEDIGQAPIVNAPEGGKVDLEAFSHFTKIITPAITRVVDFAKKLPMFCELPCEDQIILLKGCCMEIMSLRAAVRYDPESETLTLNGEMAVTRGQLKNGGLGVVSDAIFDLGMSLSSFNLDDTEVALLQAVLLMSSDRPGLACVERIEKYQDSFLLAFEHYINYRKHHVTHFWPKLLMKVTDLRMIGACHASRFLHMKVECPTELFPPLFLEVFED
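Quantitative HTS by FP: 0.6 uM TRb LBD, 20 nM labeled SRC2 20-mer, 1 uM T3, 5% DMSO; 5 hr ambient incubation; % activity per concentration and potencies from concentration series.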
Starred values were filed as active, the others as inactive; u = inconclusive; x = no result shown; ! = not confirmed by another sample; [ ] = remark or other dose. Most compounds without a hit are left out; they make up all but 0.44% or so of the library. Unless noted, calls follow the shape of the dose curve; as a rule, active = well fitted curve in the direction sought with a large enough effect; inconclusive = small, poorly fitted or top-dose-only effect, or another doubt; inactive = no such curve, though single readings can be large; an effect the other way counts as inactive or inconclusive. Potency is read from the fitted curve at half-maximal effect.

SMILES	TexasRed fluor	Apoferritin bind	GoLoco inh red	ERG-DNA inh	TRb-SRC2 inh
CC(C)(C)c1n[nH]c(=O)n(N)c1=O	2%[201 µM]	x	x	x	-4%[201 µM]
CC1CCC(NC(=O)C2(C)Cc3ccccc3C(=O)N2Cc2ccc(F)cc2)CC1 (centres undefined)	-1%	-5%	x	-2%	1%
OC1CCCCCCCCCCC1	-3%[201 µM]	x	x	x	1%[201 µM]
CCC[C@H](NC(C)=O)C(=O)N[C@H]1CC(=O)ONCCCC[C@@H](C(N)=O)NC(=O)[C@H](Cc2c[nH]c3ccccc23)NC(=O)[C@H](CCCN=C(N)N)NC(=O)[C@@H](Cc2ccc3ccccc3c2)NC(=O)[C@H](Cc2cnc[nH]2)NC1=O	-3%	-2%	x	x	-3%
CCN(CC)CCN(C(=O)c1ccco1)c1nc2c(C)cccc2s1	2%	-11%	x	-11%	-2%
O=C(CCCOc1ccc(Cl)cc1Cl)N/N=C/c1ccccc1O	32µM*[quencher]	-6%	-6%	x	-16%[53 µM]
Nc1ccc(C23CC4CC(CC(CO)(C4)C2)C3)cc1	-3%	u	-3%	0%	-19%
CCCCCCCC/C=C\CCCCCCCCO	0%[201 µM]	x	x	x	11%[201 µM]
O=S(=O)(NCCc1ccccc1)c1ccccc1Br	-2%	u	x	x	2%
Cn1c(C(=O)N2CCCc3ccccc32)cc2sccc21	-3%	13µM*	9%	-6%	11%
Cc1ccc(/C=[N+](\[O-])c2ccc(N(C)C)cc2)c2nsnc12	40µM*[fluorescent]	-17%	6%	11%	35µM*
Cc1ccccc1OCc1ccc(-c2nc(C#N)c(N3CCC(C(N)=O)CC3)o2)o1	-21%	-6%	x	-3%	4%
O=C(NC(Cc1ccccc1)C(=O)O)C1CCCCC1 (centres undefined)	1%	-5%	-11%	-6%	0%
CC(C)/C(=N/[N+](C)(C)C)c1ccccc1	x	x	2.8µM*	x	x
CC1CCC/C(=C\Nc2ccc(O)cc2)C1=O (centres undefined)	13%	u	28µM*	-10%	28µM*
O=C1OC2(c3ccc(O)cc3Oc3cc(O)ccc32)c2ccccc21	-13%	850%	0.79µM*	x	-19%
O=C(/C=N/O)NCc1cccnc1	2%	-9%	x	x	13%
CCCC[C@H]1CCCO[C@@](C(=O)NCc2cc(C)n(C)n2)(C(F)(F)F)C1	-1%	-14%	x	x	-3%
CC(C)C1CCC(C(=O)NC(Cc2ccccc2)C(=O)O)CC1 (centres undefined)	-1%	3%	20µM*	x	1%
CCc1ccc(NC(=O)C2CCN(C(=O)N3CC(CC)Oc4ccccc43)CC2)cc1 (centres undefined)	-3%	u	x	0%	0%
Nc1ccc(C23CC4CC(CC(C4)C2)C3)cc1	2%	8.9µM*	-1%	-5%	-1%
COc1cc(O)c(C(=O)/C=C/c2ccccc2)c(OC)c1	0%	-10%	25µM*!	14%	4%
CCOc1ccc(NC(=O)N2CCN(c3nnc(C)c4c(C)n(-c5ccccc5)nc34)CC2)cc1	0.0005µM*[quencher]	46%	x	0%	-12%
C[Si]1(C)O[Si](C)(C)O[Si](C)(C)O[Si](C)(C)O1	5%[201 µM]	x	x	x	6%[201 µM]
Cc1sc2nc(SCc3nc(-c4ccccc4)no3)n(-c3ccccc3)c(=O)c2c1C	-1%	-1%	10µM*	-8%	-18%
SMILES	TexasRed fluor	Apoferritin bind	GoLoco inh red	ERG-DNA inh	TRb-SRC2 inh
COC(=O)c1ccc(C2C=C(c3ccc(Cl)cc3)Nc3nc4ccccc4n32)cc1 (centres undefined)	0.14µM*[quencher]	-5%	x	-2%	-27%
O=c1oc2c(O)c(O)cc3c(=O)oc4c(O)c(O)cc1c4c23	u	4%	28µM*!	5%	-2%
O=C(NCc1cccnc1)C(=O)NCC(c1cccnc1)N1CCN(c2ccccc2F)CC1 (centres undefined)	100µM*[quencher]	59%	x	1%	-24%
c1ccc2cc3ccccc3cc2c1	-5%[201 µM]	x	x	x	-2%[201 µM]
O=C1OC2(c3ccccc31)c1cc(I)c(O)c(I)c1Oc1c2cc(I)c(O)c1I	40µM*[fluorescent]	-15%	x	x	u
CCCOc1ccc(C(=O)CCN2CCCCC2)cc1	2%	u	-4%	5%	40µM*
CCN1/C(=C/C=C/c2oc3ccc4ccccc4c3[n+]2CC)Oc2ccc3ccccc3c21	50µM*[fluorescent]	u	-160%	100%	10µM*
COC(=O)CCC(=O)OC1(C)C(=O)C=C2C=C(C3CC3)N(CC(C)C)C=C2C1=O (centres undefined)	1%[11.2 µM]	-1%	3.5µM*!	x	9%[11.2 µM]
CCOCCOCCOCCO	-5%[201 µM]	x	x	x	-6%[201 µM]
CC(=O)OCCBr	-3%	-8%	x	x	-5%
Fc1cccc(Cl)c1CSc1nnc(COc2cccc3cccnc23)o1	1%	18µM*	2%	x	1%
CCN(CC)c1ccc(NC2=C(Cl)C(=O)c3ccccc3C2=O)cc1	-30%	4%	7.9µM*	-6%	28µM*
O=S(=O)(Nc1ccc(-c2ccc(N3CCCC3)nn2)cc1)c1cccc(C(F)(F)F)c1	708µM*[quencher]	53%	x	1%	-8%
Cc1ccc(C)c(N2CCN(S(=O)(=O)c3ccc4c(c3)CC(C)N4C(=O)C3CC3)CC2)c1 (centres undefined)	x	-7%	x	-4%	x
C=CCN(CC=C)S(=O)(=O)c1ccc(NC(=S)NC(=O)c2ccco2)cc1	1%	18µM*	1%	5%	-9%
CCC1CN(C(=O)N2CCC(C(=O)N3CCN(c4ccccc4F)CC3)CC2)c2ccccc2O1 (centres undefined)	0.014µM*[quencher]	-2%	x	-11%	-3%
CCOC(=O)c1c(C)oc2c1C(=O)c1ccccc1C2=O	-4%	-8%	8%	2%	8%
CC12CCC(C[N+](C)(C)C1)C2(C)C (centres undefined)	-2%	5%	8.9µM*	0%	8%
O=C1C=CC(=O)c2c(O)c(Cl)c(Cl)c(O)c21	u	-1%	0.35µM*	x	-6%
CCOC(=O)C1=C(C)NC(=S)NC1c1cc(C)sc1C (centres undefined)	2%	-23%	10%	6%	5%
CC1(C)[C@@H]([C@@H](Br)C(Br)(Br)Br)[C@H]1C(=O)O[C@H](C#N)c1cccc(Oc2ccccc2)c1	2%[201 µM]	x	x	x	3%[201 µM]
CC(=O)N[C@H]1CSSC[C@@H](C(=O)N2CCC[C@H]2C(=O)N2CCC[C@H]2C(=O)N[C@@H](CCCCN)C(=O)N[C@@H](CC(=O)O)C(N)=O)NC(=O)CNC(=O)[C@H](Cc2c[nH]c3ccccc23)NC(=O)[C@H](CCCNC(=N)N)NC(=O)[C@@H](Cc2ccc3ccccc3c2)NC(=O)[C@H](Cc2cnc[nH]2)NC(=O)[C@H](CCC(=O)O)NC1=O	1%	2%	x	x	-2%
Cc1ccc2nsnc2c1N(S(C)(=O)=O)S(C)(=O)=O	-1%	-3%	-4%	4%	-3%
COc1ccc(NC(=O)c2c(NCc3ccc(C)o3)sc3c2CCC(C)C3)c(OC)c1 (centres undefined)	-6%	-8%	x	0%	-2%
